In PubChem BioAssay (EPA / NIEHS) one finds outcome and AC50 data, which are given here for 20 compounds.

The test system of test [1] is Sodium/Iodide Symporter (NIS), SLC5A5 (gene 6528). Description: CPHEA_Stoker_NIS_Inhibition_RAIU: CPHEA's Radioactive Iodide Uptake (RAIU) Assay for Sodium/Iodide Symporter (NIS) Inhibition, Stoker and Laws Labs (AID 2283841). In outline:
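hNIS-HEK293T-EPA cells incubated 2 h at room temperature with compound (0.001–100 uM, 0.5% DMSO) and 329 pM final 125I in HBSS/10 mM HEPES, pH 7.4. Intracellular 125I counted; normalised to DMSO maximal uptake, triplicate, three biological replicates.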

Test [2] can be described thus: CPHEA_Stoker_NIS_Cytotoxicity: Cytotoxicity Assessment for CPHEA's Radioactive Iodide Uptake (RAIU) Assay for Sodium/Iodide Symporter (NIS) Inhibition, Stoker and Laws Labs (AID 2283897). In outline:
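hNIS-HEK293T-EPA cells, human NIS expressed in HEK293T, treated 2 h with chemicals (0.001–100 uM, 0.5% final DMSO). ATP content read by CellTiter-Glo luminescence; loss of signal analysed relative to DMSO.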

Test [3] addresses human Thyroid hormone Receptor beta (TRb), THRB (gene 7068) (UniProt P10828). Nature of the test: ATG_hTRb_XSP2: Attagene TRANS-FACTORIAL Multi-Species (XSP2) HepG2 Assay for human Thyroid hormone Receptor beta (TRb) (AID 2283840).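 Further: actives raise reporter mRNA so potency reflects agonist-like gain of signal.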 In a few lines:
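HepG2 transiently transfected with a multi-species panel including a human TRb–Gal4 chimera driving Gal4-UAS reporters; medium contained 3 nM 6-alpha-fluorotestosterone and 1.5 nM norgestrel. 24 h dosing; RT-PCR/capillary electrophoresis readout; positive-direction fit vs DMSO.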

Test [4] can be described thus: CEETOX_H295R_11DCORT_noMTC: CeeTox H295R High-throughput Steroidogenesis Assay for 11-Deoxycortisol (11DCORT), maximum tolerated concentration (MTC) filtered results only (AID 2283911; active means hit-call score of the fitted dose curve at least 0.9, where 1 is the maximum; inactive means score below 0.9). Particulars: actives raise or lower the signal. As to the method: CEETOX_H295R is a cell-based, multiplexed-readout assay that uses H295R, a human adrenal gland cell line, with measurements taken at 48 hours after chemical dosing in a 96-well plate.CEETOX_H295R_11DCORT_noMTC is one of 12 assay component(s) measured or calculated from the CEETOX_H295R assay (11 hormones and 1 viability assay). It is designed to make measurements of hormone induction, a form of inducible reporter, as detected with absorbance signals by HPLC-MS-MS technology. The concentrations for these components have not been pre-filtered for the maximum tolerated concentration (MTC) based on the MTT assay (_noMTC).Data from the assay component CEETOX_H295R_11DCORT_noMTC was analyzed into 1 assay endpoint. This assay endpoint, CEETOX_H295R_11DCORT_noMTC, was analyzed with bidirectional fitting relative to DMSO as the negative control and baseline of activity. […]
Cell culture and media preparation procedures were conducted in accordance with OECD Test No. 456 guidelines, with minor modifications. […] For steroid quantification, media samples were shipped to OpAns, LLC (Durham, NC) on dry ice, and samples were thawed to room temperature prior to liquid-liquid extraction. […] Steroid hormones were separated by HPLC, eluted using a reverse phase C18 gradient with electrospray positive ionization, followed by quantification by tandem mass spectrometry (MS/MS). Data were acquired on a MassHunter Workstation Acquisition version B03.01 (Agilent Technologies, Inc.) and processed using MassHunter Quantitative Analysis for QQQ. Accuracy was determined for each hormone analyte from 3 standards to determine upper and lower limits of quantification (ULOQ and LLOQ, respectively) using a 7-point standard curve. Precision and accuracy of the extraction and quantification methods were calculated as the percent relative standard deviation (%RSD) of the spiked standards and percent spiked standard recovered, respectively. […] Test medium was removed following chemical exposure, and cell viability was evaluated in the same wells by MTT. […]

Test [5] can be described thus: CEETOX_H295R_OHPREG_noMTC: CeeTox H295R High-throughput Steroidogenesis Assay for OH-Pregnenolone (OHPREG), maximum tolerated concentration (MTC) filtered results only (AID 2283912; active means hit-call score of the fitted dose curve at least 0.9, where 1 is the maximum; inactive means score below 0.9). As to conditions: actives raise or lower the signal. In outline: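 Readout is HPLC-MS/MS quantification of 17alpha-hydroxypregnenolone released by forskolin-stimulated H295R cells over 48 h of chemical exposure, DMSO as baseline.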

Test [6] is described as follows: CEETOX_H295R_OHPROG_noMTC: CeeTox H295R High-throughput Steroidogenesis Assay for OH-Progesterone (OHPROG), maximum tolerated concentration (MTC) filtered results only (AID 2283914; active means hit-call score of the fitted dose curve at least 0.9, where 1 is the maximum; inactive means score below 0.9). As to conditions: actives raise or lower the signal. In outline:
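Analysis uses all tested concentrations, without maximum-tolerated-concentration screening by MTT. H295R cells, forskolin-primed (10 uM, 48 h), receive chemical for 48 h; hormone in medium measured by HPLC-MS/MS, with bidirectional curve fitting against DMSO.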

Test [7] is described as follows: CEETOX_H295R_CORTISOL_noMTC: CeeTox H295R High-throughput Steroidogenesis Assay for Cortisol, maximum tolerated concentration (MTC) filtered results only (AID 2283916; active means hit-call score of the fitted dose curve at least 0.9, where 1 is the maximum; inactive means score below 0.9). As to conditions: actives raise or lower the signal. In outline: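 H295R adrenal cells were pre-stimulated 48 h with 10 uM forskolin, then exposed 48 h to test chemical in 0.1% DMSO. Medium cortisol was measured by MTBE extraction and HPLC-MS/MS; bidirectional fit versus DMSO, concentrations not MTC-filtered.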

A short description of test [8]: CEETOX_H295R_CORTIC_noMTC: CeeTox H295R High-throughput Steroidogenesis Assay for Corticosterone (CORTIC), maximum tolerated concentration (MTC) filtered results only (AID 2283917; active means hit-call score of the fitted dose curve at least 0.9, where 1 is the maximum; inactive means score below 0.9). Particulars: actives raise or lower the signal. In outline: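 Forskolin-stimulated (10 uM, 48 h) H295R cells are dosed 48 h with chemical in DMSO (0.1% final); corticosterone change is quantified by HPLC-MS/MS and fitted bidirectionally against DMSO, unfiltered for MTT-derived MTC.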

The nature of test [9]: CEETOX_H295R_DOC_noMTC: CeeTox H295R High-throughput Steroidogenesis Assay for DOC, maximum tolerated concentration (MTC) filtered results only (AID 2283918; active means hit-call score of the fitted dose curve at least 0.9, where 1 is the maximum; inactive means score below 0.9). As to conditions: actives raise or lower the signal. In a few lines: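 H295R cells prestimulated 48 h with 10 uM forskolin, then exposed 48 h to test chemical (0.1% DMSO final). Medium 11-deoxycorticosterone extracted with MTBE, quantified by HPLC-MS/MS; bidirectional fit versus DMSO, concentrations not MTC-filtered.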

Values joined by “and” are separate entries in the source; they are usually repeats but may differ in a detail not shown here. Equal values may be shown once. Records with an inconclusive call do not appear. Where a structure was tested more than once in an assay, its records may differ in their call. Active and inactive are the calls of the source. How the source made its calls, unless noted: active means hit-call score of the fitted dose curve at least 0.9, where 1 is the maximum; inconclusive means response in the unintended direction; inactive means score below 0.9.

Sequence of human Thyroid hormone Receptor beta (TRb), THRB (gene 7068) (P10828 whole entry, looked up, the tested form may be a part): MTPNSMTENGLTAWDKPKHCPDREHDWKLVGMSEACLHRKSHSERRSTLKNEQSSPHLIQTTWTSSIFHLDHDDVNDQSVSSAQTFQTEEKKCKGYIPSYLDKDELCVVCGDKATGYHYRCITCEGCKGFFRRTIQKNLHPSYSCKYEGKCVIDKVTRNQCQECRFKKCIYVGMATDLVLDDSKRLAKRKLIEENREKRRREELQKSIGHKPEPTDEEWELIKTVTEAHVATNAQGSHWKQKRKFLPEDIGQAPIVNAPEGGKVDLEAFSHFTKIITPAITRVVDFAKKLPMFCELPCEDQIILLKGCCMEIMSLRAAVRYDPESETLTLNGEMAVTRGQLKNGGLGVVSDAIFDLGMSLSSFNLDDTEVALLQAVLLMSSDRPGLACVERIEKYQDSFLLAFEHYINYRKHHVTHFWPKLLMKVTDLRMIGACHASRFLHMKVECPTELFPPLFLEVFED

On to `CCCCCCCCCC[N+](C)(C)CCCCCCCCCC`, for which the outcome in test [1] and in test [2] was inactive.
As to `C[C@]12CCC(=O)C=C1CC[C@@H]1[C@@H]2CC[C@@]2(C)[C@H]1CC[C@]2(C)O`, the compound was called inactive in [3].
Consider `CO/C=C(/C(=O)OC)c1ccccc1COc1cccc(C(F)(F)F)n1`, for which the outcome in [1] and in test [2] was inactive.
In the case of `CCOC(=O)C(O)(c1ccc(Cl)cc1)c1ccc(Cl)cc1`, the compound was classed as inactive in test [3], in test [1] and in [2].
On to `CCC(C)(c1ccc(O)cc1)c1ccc(O)cc1`, for which the outcome in test [1] and in test [2] was inactive.
Consider `Cc1cccc(C)c1N`, for which the outcome in [1] and in test [2] was inactive.
In the case of `ClC1=C(Cl)[C@]2(Cl)[C@@H]3[C@@H]4C[C@@H]([C@H]5O[C@@H]45)[C@@H]3[C@@]1(Cl)C2(Cl)Cl`, the outcome in test [1] and in test [2] was inactive.
For the compound `CCSC(=O)N(CC)C1CCCCC1`, the outcome in [1] and in [2] was inactive.
On to `CC(c1ccc(O)cc1)(c1ccc(O)cc1)c1ccc(O)cc1`, for which the call in test [3] was inactive.
As to `Cc1cc2c3c(c1)C(c1ccccc1)=N[C@@H](NC(=O)c1ccncc1)C(=O)N3CC2`, the result in [2] was inactive.
With `c1cc2ccc3cccc4ccc(c1)c2c34`, the call in test [3] was inactive.
Regarding `NS(=O)(=O)C(F)(F)C(F)(F)C(F)(F)C(F)(F)C(F)(F)C(F)(F)C(F)(F)C(F)(F)F`, the result in test [1] and in [2] was inactive.
On to `c1ccc(-c2ccccc2)cc1`, for which the outcome in [2] was inactive.
As to `CCCCCCOC(=O)c1ccccc1C(=O)OCCCCCC`, the result in test [4], in test [5], in test [6], in test [7], in [8] and in test [9] was inactive.
For `O=S(=O)(O)C(F)(F)C(F)(F)C(F)(F)C(F)(F)F`, the outcome in test [1] and in [2] was inactive.
For the compound `Oc1c(Cl)c(Cl)c(Cl)c(Cl)c1Cl`, the result in [2], in test [4], in test [5], in test [6], in [7] and in test [8] was inactive. Further, in [9], the compound was called inactive.
On to `Oc1ccc(C(c2ccc(O)cc2)(C(F)(F)F)C(F)(F)F)cc1`, for which the result in [1] and in [2] was inactive.
Usually AC50 stands for the midpoint of the concentration-response curve, whichever way the signal moves. For the compound `O=S(=O)(O)C(F)(F)C(F)(F)C(F)(F)C(F)(F)C(F)(F)C(F)(F)F`, the concentration at half-maximal activity (AC50) in test [1] was 23.3 µM (active) and 7.48 µM (active) and 2.33 µM (active). In addition, in [2], the result was inactive.
On to `ClC1=C(Cl)[C@]2(Cl)[C@@H]3[C@@H](Cl)[C@H]4O[C@H]4[C@@H]3C1(Cl)C2(Cl)Cl`, for which the result in test [1] and in test [2] was inactive.
Regarding `O=C(O)C(F)(F)C(F)(F)C(F)(F)C(F)(F)C(F)(F)C(F)(F)C(F)(F)C(F)(F)C(F)(F)F`, the AC50 in test [1] was 12.8 µM (active). The outcome in [1], in [2], in test [4], in test [5], in test [6] and in [7] was inactive. For the same compound, the compound was called inactive in [8] and in [9].
